Measurements taken from the supplement of paper PMC9254222.
Whole data set: some 1,100 compounds, median “Wnt reporter firefly/Renilla luciferase ratio relative to plate median” near 1.1, cut for the highest 2% near 1.6. This is one part of a sample in which the highest values are shown more often than they occur.

Test system: HEK293T (UBE3A T485A transfected, BAR Wnt reporter)
Assay: Wnt reporter firefly/Renilla luciferase ratio relative to plate median (fold (linear ratio)); higher = more Wnt/beta-catenin reporter activation
Conditions: 24 h
Outline: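 HEK293T cells carrying a transfected BAR firefly luciferase Wnt reporter, TK-Renilla and an expression plasmid were exposed to chemicals at 0.01–100 uM for 24 h, with dosing four hours after transfection. Readout used Dual-Glo luciferase. The firefly/Renilla ratio defined Wnt activity and raw Renilla defined cell health, each median-centred per plate. Figures are means of four biological replicates.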

Structure (SMILES)	Wnt reporter firefly/Renilla luciferase ratio (concentration: 0.1 uM)	Wnt reporter firefly/Renilla luciferase ratio (concentration: 1 uM)	Wnt reporter firefly/Renilla luciferase ratio (concentration: 10 uM)	Wnt reporter firefly/Renilla luciferase ratio (concentration: 100 uM)	Wnt reporter firefly/Renilla luciferase ratio (concentration: 0.01 uM)
CCCCCCCCCCCCc1ccccc1S(=O)(=O)O [Dodecylbenzenesulfonic acid]	1.14	1.13	1.2	1.04	
CC(C)C(=O)OCC(C)(C)C(OC(=O)C(C)C)C(C)C (stereo not drawn) [2,2,4-Trimethyl-1,3-pentanediol diisobutyrate]	0.92	0.885	1.15	1.64	
CC[C@H](C)[C@@H](C(=O)O)n1sc2ccccc2c1=O	0.996	0.949	0.684	0.568	
COc1ccc(S(=O)(=O)N2C(=O)[C@@](c3ccccc3OC)(N3C[C@H](O)C[C@H]3C(=O)N(C)C)c3cc(Cl)ccc32)c(OC)c1 [Nelivaptan]	1.09	0.857	0.612	0.355	
COc1ccc2sc(C(=O)Nc3nnn[n-]3)c(OC(C)C)c2c1.[Na+]	1.08	1.08	1.35		
CN1C(=O)N(c2ccccc2Br)Cc2cnc(Nc3ccc4c(c3)OCC(CO)O4)nc21 (stereo not drawn)	0.694	0.73	1.19		
CCCCC(CC)COC(=O)CC(C(=O)OCC(CC)CCCC)S(=O)(=O)[O-].[Na+] (stereo not drawn) [Docusate sodium]	0.824	1.14	0.946	0.789	
OC(Cn1cncn1)(Cn1cncn1)c1ccc(F)cc1F [Fluconazole]	1.15	0.884	1.33	1.25	
OCC(O)CO [Glycerol]	1.1	0.905	1.05	1.04	
CC[C@H](NC(=O)c1cc(F)ccc1[N-]S(=O)(=O)c1cccc2cccnc12)c1ccccc1.[Na+]	1.22	1.08	1.18	0.234	
CC(C)(O)c1ccc(CNC(=O)c2cccnc2Oc2ccc(F)cc2)cc1	0.96	1.05	1.22	0.695	
CCCN(CCC)c1c([N+](=O)[O-])cc(C(F)(F)F)c(N)c1[N+](=O)[O-] [Prodiamine]	1.47	1.2	1.2	1.29	1.16
C[C@@H](Oc1ccc(CNC(=O)c2cccnc2Oc2ccc3c(c2)OCO3)c(F)c1)C(=O)O	1.14	1.12	1.13	1.33	
CCCCOC(=O)CCCCCCCCC(=O)OCCCC [Dibutyl decanedioate]	0.951	0.896	0.802	2.33	
Cl.Clc1cc(Cl)c2c(c1)N=C1CCCCCN1C2	0.996	1.26	1.13	0.303	
O=C(N[C@@H](Cc1ccccc1)[C@@H](O)C(=O)N1C[C@@H](O)[C@@H](O)C1)c1cc2cc(Cl)ccc2[nH]1 [Ingliforib]	1.29	1.69	0.888	0.353	
CCC(C)c1ccccc1O (stereo not drawn) [2-(Butan-2-yl)phenol]	1.19	0.977	0.947	1.14	
Nc1ncn([C@@H]2O[C@H](CO)[C@@H](O)[C@H]2O)c(=O)n1 [5-azacytidine]	1.52	1.36	0.213	2.42	1.01
Cc1oc2c(NC(=O)c3c(Cl)cccc3Cl)cccc2c1C(C)(C)O	1.01	1.14	0.7		

Structure (SMILES)	Wnt reporter firefly/Renilla luciferase ratio (concentration: 0.1 uM)	Wnt reporter firefly/Renilla luciferase ratio (concentration: 1 uM)	Wnt reporter firefly/Renilla luciferase ratio (concentration: 10 uM)	Wnt reporter firefly/Renilla luciferase ratio (concentration: 100 uM)	Wnt reporter firefly/Renilla luciferase ratio (concentration: 0.01 uM)
O=C(O)[C@H](O)[C@@H](O)C(=O)O [L-Tartaric acid]	1.14	1.29	0.958	1.46	
CCNc1cccc(C)c1 [N-Ethyl-3-methylaniline]	0.98	1.05	1.05	1.54	
CCCCCCC(=O)OCC [Ethyl heptanoate]	1.14	1.05	1.47	1.14	
CC(C(C)N1CC(=O)NC(=O)C1)N1CC(=O)NC(=O)C1 (stereo not drawn)	1.88	1.23	1.33	1.53	1.31
CCSC(=O)N(CC(C)C)CC(C)C [Butylate]	1.31	1.21	1.71	0.486	1.05
CC(C)(C)c1cc(O)c(C(C)(C)C)cc1O [2,5-Di-tert-butylbenzene-1,4-diol]	1.14	0.988	1.13		
CC(C)(C)c1cccc(C(C)(C)C)c1O [2,6-Di-tert-butylphenol]	1.12	1.01	1.3	1.72	
OCCO [Ethylene glycol]	1.37	1.07	1.12	1.27	
CCN(Cc1cccc(S(=O)(=O)[O-])c1)c1ccc(C(=C2C=CC(=[N+](CC)Cc3cccc(S(=O)(=O)[O-])c3)C=C2)c2ccccc2S(=O)(=O)[O-])cc1.[Na+].[Na+]	0.943	1.04	0.706	0.433	
C=C(C)C(=O)OCCC(F)(F)C(F)(F)C(F)(F)C(F)(F)C(F)(F)C(F)(F)F [Tridecafluorohexylethyl methacrylate]	1.03	1.12	1.06	1.16	
CCOC(=O)COc1ccc2c(c1)CC(NCC(O)c1cccc(Cl)c1)CC2.Cl (stereo not drawn)	1.06	1.18	1.15	1.19	
CC(C)(c1ccc(O)cc1)c1ccc(O)cc1 [Bisphenol A]	1.13	1.05	0.924	0.302	1.09
O=C(CCCN1CCC(O)(c2ccc(Cl)cc2)CC1)c1ccc(F)cc1 [Haloperidol]	1.01	0.984	0.916	0.572	
Cc1cn([C@H]2C[C@H](N=[N+]=[N-])[C@@H](CO)O2)c(=O)[nH]c1=O [3'-Azido-3'-deoxythymidine]	1.15	1.04	1.15	1.07	
CCOCCO [2-Ethoxyethanol]	1.04	1.01	1.18	1.25	
CC(=O)OC1C(=O)C2(C)C(O)CC3OCC3(OC(C)=O)C2C(OC(=O)c2ccccc2)C2(O)CC(OC(=O)C(O)C(NC(=O)c3ccccc3)c3ccccc3)C(C)=C1C2(C)C (stereo not drawn) [Taxol]	0.822	0.575	0.409	1.98	1.29
O=C(NO)C1(NS(=O)(=O)c2ccc(Oc3ccc(F)cc3)cc2)CCOCC1	1.18	0.992	0.736	0.244	
CCCCCCCCCCCCOS(=O)(=O)[O-].[Na+] [Sodium dodecyl sulfate]	1.32	0.99	1.05	0.875	
CCCCCOC(C)=O [Pentyl acetate]	1.22	0.968	1.4	1.61	

Structure (SMILES)	Wnt reporter firefly/Renilla luciferase ratio (concentration: 0.1 uM)	Wnt reporter firefly/Renilla luciferase ratio (concentration: 1 uM)	Wnt reporter firefly/Renilla luciferase ratio (concentration: 10 uM)	Wnt reporter firefly/Renilla luciferase ratio (concentration: 100 uM)	Wnt reporter firefly/Renilla luciferase ratio (concentration: 0.01 uM)
Oc1ccc(C(c2ccc(O)cc2)C(Cl)(Cl)Cl)cc1 [2,2-Bis(4-hydroxyphenyl)-1,1,1-trichloroethane]	1.3	0.957	0.541		1.02
Nc1nc2nc[nH]c2c(=S)[nH]1 [6-Thioguanine]	1.31	1.03			
CCCCCCC(C=O)=Cc1ccccc1 [2-Benzylideneoctanal]	0.942	0.906	0.822	0.757	
Cc1ccc(N(C)C)cc1 [N,N,4-Trimethylaniline]	1.08	1.2	1.06	0.933	
CC(=O)O [Acetic acid]	1.13	1.09	1.46	1.17	
OCC(CO)(CO)CO [Pentaerythritol]	1.18	1.51	1.13	1.27	
CC(C)c1cccc(C(C)C)c1N1C(=O)c2ccc(O)cc2C1=O	1.19	1.17	0.259		
CCCOC(=O)c1ccc(O)cc1 [Propylparaben]	1.46	1.02	0.949	0.169	
O=C(OC[C@H]1O[C@@H](OC(=O)c2cc(O)c(O)c(OC(=O)c3cc(O)c(O)c(O)c3)c2)[C@H](OC(=O)c2cc(O)c(O)c(OC(=O)c3cc(O)c(O)c(O)c3)c2)[C@@H](OC(=O)c2cc(O)c(O)c(OC(=O)c3cc(O)c(O)c(O)c3)c2)[C@@H]1OC(=O)c1cc(O)c(O)c(OC(=O)c2cc(O)c(O)c(O)c2)c1)c1cc(O)c(O)c(OC(=O)c2cc(O)c(O)c(O)c2)c1 [Tannic acid]	0.923	1.19	1.38		
CC(=O)OC1CC(C)OC(C)O1 (stereo not drawn) [Dimethoxane]	1.1	0.976	0.952	0.736	
CC(C)CCCCCCOC(=O)c1ccc(C(=O)OCCCCCCC(C)C)c(C(=O)OCCCCCCC(C)C)c1 [Triisononyl trimellitate]	1.08	0.919	1.18	1.34	
O=C(NS(=O)(=O)/C=C/c1cccs1)c1ccc(F)cc1Br	1.13	1.12	0.456	0.251	
O=C(O)c1cccc(C(=O)O)c1 [1,3-Benzenedicarboxylic acid]	1.21	1.28	1.24	1.02	
CCCCC(CC)COC(=O)CCCCCCCC(=O)OCC(CC)CCCC (stereo not drawn) [Bis(2-ethylhexyl) nonanedioate]	1.04	0.979	1.33	1.24	
CC(=O)[C@@]1(O)CC[C@H]2[C@@H]3CCC4=CC(=O)CC[C@]4(C)[C@H]3CC[C@@]21C [17alpha-Hydroxyprogesterone]	1.06	1.02	1.03	0.475	
CN1CCC(c2c(O)cc(O)c3c(=O)cc(-c4ccccc4Cl)oc23)C(O)C1 (stereo not drawn) [Flavopiridol]	2				1.17
CCOCCOCCOCCO [2-[2-(2-Ethoxyethoxy)ethoxy]ethanol]	0.979	0.929	1.01	1.62	
CNCc1ccc(NC(=O)c2c[nH]c3c2C(=O)CCC3)cc1	1.24	1.06	1.69	0.318	
CN(C)C(=O)NC1(c2ccccc2)CCN(CCC[C@@]2(c3ccc(Cl)c(Cl)c3)CCCN(C(=O)c3ccccc3)C2)CC1	1.08	0.903	0.985		
